The panel holds about 83,000 compounds, 20% with a hit somewhere; the sample as a whole holds those more often.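 Assay: single dose, 48 h. Readout: percent growth (0 = no net growth; negative = cell death). Active: <10.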 Unmarked numbers belong to inactive results. Activity calls are given as the source filed them.
Legend:
Assay in all cases: NCI-60 one-dose screen, 48 h (100 = growth as untreated, 0 = no growth, -100 = all killed)
Conditions in all cases: 10 µM unless noted
[1] = tested on: SK-MEL-2 melanoma
[2] = tested on: EKVX NSCLC
[3] = tested on: SN12C renal
[4] = tested on: UO-31 renal
[5] = tested on: TK-10 renal
[6] = tested on: ACHN renal
[7] = tested on: CAKI-1 renal
[8] = tested on: A498 renal
[9] = tested on: CCRF-CEM leukemia
[10] = tested on: MOLT-4 leukemia

Row | SMILES | growth [1] | growth [2] | growth [3] | growth [4] | growth [5] | growth [6] | growth [7] | growth [8] | growth [9] | growth [10]
1 | CC(C)=CCC[C@](C)(O)C1CC[C@]2(C)[C@@H]1CC[C@@H]1[C@@]3(C)CC/C(=N\OCCC#N)C(C)(C)[C@@H]3CC[C@]12C (stereo not given in full) | 100% | 72.4% | 80% | 60.5% | 105% | 90.3% | 77.5% | 72.8% | 75.8% | 77.5%
2 | CCCC[N+]1(C)CCN=C1Cc1ccccc1 (stereo not given) | 103% | 96.6% | 94.4% | 95.5% | 91.5% | 112% | 95.8% | 97.2% | 83.5% | 94.6%
3 | COc1cccc2cc(N(C)c3nc(C)nc4c3CCC4)ccc12 | 41% | 56.1% | 17.2% | 38.7% | 58% | 27.3% | 18.4% | -11.4% (active) | 15.2% | 14.8%
4 | C#Cc1ccc(NC(=O)Cc2ccc(/C=C/C(=O)c3nccn3C)cc2)cc1 | 103% | 78.4% | 68% | 58.7% | 94.9% | 96.5% | 47.7% | 105% | 21.4% | 40.8%
5 | CN1CCN(Cc2ccc(NC(=O)c3cncc(C#Cc4cnc(N)c5ncccc45)c3)cc2Cl)CC1 | 56.5% | 106% | 92.5% | 64.7% | 104% | 41.8% | 73.5% | 104% | -2.07% (active) | 83%
6 | C#CCOC(=O)C(N)CSSCC(N)C(=O)O (stereo not given) | 89.2% | 102% | 105% | 83.5% | 100% | 91.7% | 90.7% | 116% | 99.4% | 102%
7 | O=C(NCCN1CCOCC1)c1cncnc1Nc1ccc2c(ccn2Cc2ccccn2)c1 | 110% | 104% | 93.7% | 88.5% | 98.7% | 107% | 92.4% | 101% | 121% | 104%
8 | O=C1C(Nc2ccc(Br)cc2)=C(I)C(=O)c2ncccc21 | 79.2% | 77.6% | 1.34% (active) | -38.4% (active) | 70.7% | -20.1% (active) | 18.6% | 96% | 8.63% (active) | -2.02% (active)
9 | O=C(c1ccc(F)cc1)C1CCN(CCn2c(=O)[nH]c3ccccc3c2=O)CC1 | 106% | 89.3% | 105% | 64.6% | 105% | 94.8% | 84.2% | 118% | 101% | 95.5%
10 | O=[N+]([O-])c1ccc(Oc2cccc3c(Oc4ccc([N+](=O)[O-])cc4[N+](=O)[O-])cccc23)c([N+](=O)[O-])c1 | 90.4% | 77.7% | 74.8% | 72.8% | 119% | 93.4% | 89.2% | 108% | 95.7% | 102%
11 | Cc1ccc(Nc2oc(-c3ccccc3)nc2[P+](c2ccccc2)(c2ccccc2)c2ccccc2)cc1 | -69.1% (active) | -31.3% (active) | 7.56% (active) | -72.8% (active) | -32.2% (active) | 2.5% (active) | -29.8% (active) | -52.2% (active) | 6.27% (active) | -2.23% (active)
12 | CCCCCN(CCCCC)CC(O)c1c(Cl)ccc2ccccc12 (stereo not given) | 93.4% | 62.5% | 70.2% | 37.2% | 98.1% | 54.7% | 60% | 68.3% | 67.2% | 54%
13 | COc1ccc(Nc2nc(Nc3cc(C)[nH]n3)c3cc(OC)c(OC)cc3n2)cc1 | -68.6% [20 µM] (active) | -79.5% [20 µM] (active) | -90.4% [20 µM] (active) | -100% [20 µM] (active) | -86.6% [20 µM] (active) | -100% [20 µM] (active) | -100% [20 µM] (active) | -98.7% [20 µM] (active) | -38.9% [20 µM] (active) | -57.1% [20 µM] (active)
